# Source: PubChem (National Center for Advancing Translational Sciences (NCATS))
# Most compounds without a hit are left out; they make up all but 9% or so of the library.
# HTT ATP protect = protects HTT-Q103 PC12 cells, measured by ATP | 230,000 tested, 0.14% active | PC12 HTT-Q103 induced, cytoprotection, ATP luminescence, 40 h | AID 1471 | Potency, µM (doses to about 56.4 µM), without a hit: cytoprotection (ATP increase), usual class: activators; note: % of control where 0% means no effect; nearly all actives have a fitted effect of over 45% in size
#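 Rat PC12, Q103 Htt exon1-GFP fusion, ecdysone promoter; tebufenozide inducer 100 nM final; compound titration; qHTS, 1500 cells/well; ATPlite luminescent read.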
# HPGD inh = blocks human HPGD enzyme activity; P15428; purified HPGD, NADH fluorescence kinetic, PGE2 substrate; Potency, µM, without a hit: at the top dose activity change, negative = inhibition, actives largely listed as inhibitors; 150,000 tested, 4.3% active; AID 894; active = well fitted inhibition curve with a large enough effect, not every such curve was filed as active; inconclusive = small, poorly fitted or top-dose-only effect, or another doubt; inactive = no such curve, though single readings can be large or run the other way; note: % is set by controls: 0 for no effect and ±100 for the full control effect
# Target sequence (P15428 whole entry, looked up): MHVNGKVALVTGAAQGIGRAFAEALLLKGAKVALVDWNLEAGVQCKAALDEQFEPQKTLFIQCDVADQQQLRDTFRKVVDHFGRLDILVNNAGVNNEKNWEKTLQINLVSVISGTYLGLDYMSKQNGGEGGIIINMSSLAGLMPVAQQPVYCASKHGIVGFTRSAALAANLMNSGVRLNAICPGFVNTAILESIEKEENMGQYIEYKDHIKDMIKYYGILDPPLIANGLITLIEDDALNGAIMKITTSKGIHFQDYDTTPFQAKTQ
#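 20 nM HPGD preincubated 15 min at room temperature with compound in 50 mM Tris-HCl pH 8, 0.01% Tween 20. Started with 1 mM NAD+ and 30 uM prostaglandin E2; NADH fluorescence (360/450 nm) read 5 times over 30-s intervals, last minus first.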
# Luc counter = blocks Kinase-Glo luciferase, a counter-screen artifact; Kinase-Glo luciferase, ATP luminescence, 8 min; 200,000 tested, 0.28% active; Potency, µM (series often up to 38.3 µM), for the others: at the highest dose activity change, negative = inhibition, actives largely listed as inhibitors; Q27757; AID 1379; note: % is set by controls: 0 for no effect and ±100 for the full control effect; nearly all actives have a fitted effect of over 60% in size
#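 Inhibition of Kinase-Glo luciferase light generation was assessed at 10 uM ATP in pH 7.2 imidazole buffer, with luminescence measured after eight minutes at ambient temperature.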
# ALDH1A1 block = blocks purified human ALDH1A1 activity; Purified ALDH1A1, NADH fluorescence, propionaldehyde substrate; Potency, µM (top dose mostly 75.3 µM), for the others: top-dose activity, negative = inhibition, hits mostly inhibitors; 220,000 tested, 7.3% active; active = well fitted inhibition curve with a large enough effect, not every such curve was filed as active; inconclusive = small, poorly fitted or top-dose-only effect, or another doubt; inactive = no such curve, though single readings can be large or run the other way;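 note: plate controls were no enzyme wells and a reference inhibitor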
# Target sequence (P00352 whole entry, looked up): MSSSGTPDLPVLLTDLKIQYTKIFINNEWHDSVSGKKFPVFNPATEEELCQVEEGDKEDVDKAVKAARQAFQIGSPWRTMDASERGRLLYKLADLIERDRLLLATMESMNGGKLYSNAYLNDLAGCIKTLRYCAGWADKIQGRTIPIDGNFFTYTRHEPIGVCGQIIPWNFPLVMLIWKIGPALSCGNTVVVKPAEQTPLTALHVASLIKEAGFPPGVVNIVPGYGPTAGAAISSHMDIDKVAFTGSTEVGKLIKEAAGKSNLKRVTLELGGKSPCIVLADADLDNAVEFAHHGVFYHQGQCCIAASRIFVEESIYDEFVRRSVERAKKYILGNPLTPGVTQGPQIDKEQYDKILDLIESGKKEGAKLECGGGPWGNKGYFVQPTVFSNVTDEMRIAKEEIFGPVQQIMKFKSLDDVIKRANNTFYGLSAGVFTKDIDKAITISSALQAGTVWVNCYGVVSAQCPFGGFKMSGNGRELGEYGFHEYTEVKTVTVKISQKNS
# LMNA splice mod = changes lamin A minigene splicing in HeLa cells. 200,000 tested, 0.01% active. HeLa LMNA splicing GFP/RFP minigene ratio, 48 h. Potency, µM (titrated, usually from 46.1 µM), without a hit: at the highest dose ratio change, negative = inhibition, actives largely listed as inhibitors; active = well fitted inhibition curve with a large enough effect in the signal ratio, with a control signal flat, not every such curve was filed as active; inconclusive = small, poorly fitted or top-dose-only effect, or effect the other way, or a change in a side signal; the % refers to the signal ratio; note: % is set by controls: 0 for no effect and ±100 for the full control effect
#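 S3 HeLa stable clones carrying a lamin A-EGFP splicing minigene plus DsRed2 were seeded at 600 cells/well in Opti-MEM with 2% FBS, pin-dosed and incubated 48 h at 37°C. Acumen cytometry (488 nm) gave the GFP/RFP total-intensity ratio.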
# HttQ103 aggreg = mutant huntingtin aggregation inhibition | PC12 HttQ103-GFP aggregates, Acumen cytometry, 40 h | Potency, µM (series often up to 46.1 µM), for the others: at the highest dose activity change, negative = inhibition, hits mostly inhibitors | 220,000 tested, 1.1% active; note: % is set by controls: 0 for no effect and ±100 for the full control effect; nearly all actives have a fitted effect of over 60% in size
#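 Using laser scanning cytometry, GFP-positive aggregates were counted after lysis of PC12 cells induced with 100 nM tebufenozide to express HTT exon 1 Q103–GFP. Compounds were tested in titration.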
# * marks the source's active call; other numbers are inactive results; ? = inconclusive; / = not tested or not shown; ! = repeats disagree; [ ] = another dose, or the depositor's remark. Unless noted, calls come from the whole dose curve; as a rule, active = well fitted curve in the direction sought with a large enough effect; inconclusive = small, poorly fitted or top-dose-only effect, or another doubt; inactive = no such curve, though single readings can be large; an effect the other way counts as inactive or inconclusive. Potency is the fitted concentration of half-maximal effect.
SMILES,HTT ATP protect,HPGD inh,Luc counter,ALDH1A1 block,LMNA splice mod,HttQ103 aggreg
O=C(CSc1ncn[nH]1)NN(c1ccccc1)c1ccccc1,/,0.7%,3.3%,11.8%,?,9.7%
CC1=C(C)C(=O)C(CCCCC#CCCCC#CCO)=C(C)C1=O,9.2%,?,-2.3%,14.1µM*,?,26.4%
Cc1ccc(NC(=O)Cn2c(=S)[nH]c3ccccc32)cc1,0.0%,/,-1.3%,10µM*,/,-15.4%
Cc1ccccc1OCCOc1ccccc1C=C(C#N)C#N,-8.2%[10 µM],-13.4%,0.5%,3.55µM*,?,2.5%
CCOC(=O)c1c(CC(C)C)csc1NC(=O)CCl,?,-7.5%,14.5%,8.91µM*,2.3%,11.0%
CCOC(=O)c1sc(NC(=O)c2ccccc2OCC)nc1C,-15.3%,/,-2.4%,?,/,-9.2%
COc1ccc(N/C=C(/C(C)=O)c2ccccc2)cc1,-14.4%[10 µM],22.4µM*,-0.6%,10µM*,-10.3%,?
COCCNC(=O)/C(C#N)=C/C=C/c1ccccc1[N+](=O)[O-],?,/,3.0%,2.3%,-25.8%[46 µM],-10.3%[9.22 µM]
O=C1CCCC(O)=C1C(C#Cc1ccccc1)C1=C(O)CCCC1=O,6.4%[10 µM],3.98µM*,-0.1%,6.31µM*,?,11.8%
COc1ccc(C(=O)NCc2nnc(SCC(=O)Nc3cccc(F)c3)o2)cc1,-11.8%,/,6.9%,9.46µM*,/,5.4%
Cc1cccc(NS(=O)(=O)c2cc(NC(=O)CC(=O)c3ccc([N+](=O)[O-])cc3)ccc2C)c1,1.3%,/,3.5%,-8.3%,-13.5%[9.22 µM],12.2%[9.22 µM]
S=c1[nH]nc(Cc2noc3ccccc23)n1-c1ccc(Cl)cc1,-4.1%,/,4.9%,-7.3%,/,-4.6%
CCOC(=O)c1ccc2c(c1)nc(SCC(=O)N1CCCCC1)n2CC,-11.1%[10 µM],5.01µM*,7.4%,?,14.2%,-8.5%
CCOC(=O)C1(CC2CCCCO2)CCN(S(=O)(=O)c2ccc(OC)cc2)CC1 (configuration not stated),-8.3%[10 µM],/,-0.3%,-8.6%,/,-2.2%[9.22 µM]
CCOc1ccc(-c2nnc(N3CCCCC3)c3ccccc23)cc1,-38.1%,-29.4%,0.8%,?,6.3%[0.0737 µM],11.2µM*
COc1ccc(CNC(=O)CC2N=C3c4ccccc4N=C(SCC(=O)Nc4ccc(N(C)C)cc4)N3C2=O)cc1 (configuration not stated),/,/,/,/,-3.6%[46 µM],/
COCCCNC(=S)NCCc1ccc(F)cc1,-19.7%,/,/,5.7%,/,2.8%
C=CCn1c(N)cc(=O)nc1SCC(=O)N(c1ccccc1)c1ccccc1,-16.7%,/,4.1%,22.4µM*,/,6.2%
CC1(C(=O)Nc2ccccc2)Cc2ccccc2C(=O)O1 (configuration not stated),/,/,-2.4%,-9.2%,?,/
S=c1[nH]nc(-c2ccccc2)n1Cc1ccccc1,-12.2%,?,0.6%,17.8µM*,10.6%,19.0%
COc1ccc(OC)c(NC(=O)C2CCC(CNc3c(N4CCC(C)CC4)c(=O)c3=O)CC2)c1 (configuration not stated),-16.2%,25.1µM*,1.4%,2.5%,?,-7.4%
N#Cc1ccc(CN2CC[C@@]3(CCCN(C(=O)c4cc(C(F)(F)F)cc(C(F)(F)F)c4)C3)C2)cc1,-51.1%,-10.8%,-1.3%,-1.6%,/,/
CCCCC/C=C\C/C=C\C/C=C\C=C\C1CCCC(=O)O1 (configuration not stated),-3.7%,-5.5%,-3.2%,2.2%,/,/
O=[N+]([O-])c1ccc(NCCCNS(=O)(=O)c2ccccc2)cc1,-57.5%,/,0.4%,17.8µM*,7.2%[46 µM],7.0%[9.22 µM]
C=CCc1c(C)nc2c(C)cccc2c1SC(=N)N,-1.6%[10 µM],/,/,-4.8%,/,-9.0%[9.22 µM]
SMILES,HTT ATP protect,HPGD inh,Luc counter,ALDH1A1 block,LMNA splice mod,HttQ103 aggreg
COc1ccccc1NS(=O)(=O)c1ccc(O)c(NC(=S)NCC2CCCO2)c1 (configuration not stated),8.6%[10 µM],/,/,5.62µM*,3.6%[46 µM],-1.2%[9.22 µM]
COc1ccc(-c2cc3c(nn2)-c2ccccc2C3=O)cc1,-80.7%[10 µM],/,5.01µM*,5.8%,9.3%[46 µM],-5.6%
CCN(CC)S(=O)(=O)c1ccc(N2CCCC2)c(NC(=O)Cc2ccc(OC)cc2)c1,/,/,0.5%,1.12µM*,/,10.9%
O=C(CN1C(=O)CC(c2ccco2)Sc2ccccc21)Nc1ccc2c(c1)OCCO2 (configuration not stated),-33.3%,-18.1%,-5.4%,14.1µM*,-3.2%,-1.6%
COc1cccc(CC2(CO)CCN(Cc3cnc(N4CCOCC4)s3)CC2)c1,-5.1%[10 µM],/,1.8%,1.5%,27.1%[46 µM],-12.3%[9.22 µM]
CCOC(=O)c1ccc(N2C(=O)C=CC2=O)cc1,-95.7%,1.41µM*,-4.7%,0.0631µM*,?,22.4µM*
COCCCNC(=O)c1ccccc1Oc1ccccc1,-1.2%,-20.6%,1.4%,10.4%,13.0%,-20.1%
COc1ccc(N=C2S/C(=C\c3ccc(N4CCOCC4)o3)C(=O)N2CCc2c[nH]c3ccccc23)cc1,-99.3%,?,-8.5%,8.91µM*,?,-8.8%[9.22 µM]
COc1cc(/C=C2/C(=O)NN(c3ccc(Cl)cc3)C2=O)ccc1OC(=O)c1ccco1,/,7.94µM*,1.3%,?,-1.7%,19.6%
Cc1ccccc1CSc1nc2c(c(=O)[nH]1)CCC2,-18.8%,3.55µM*,-8.4%,9.1%,?,5.4%
CN(C)c1cccc(OC2C=CC(C#Cc3ccccc3)OC2CO)c1 (configuration not stated),-3.6%[10 µM],/,/,-15.5%[13.5 µM],/,/
O=C(O)/C=C/c1cn(-c2ncc(C(F)(F)F)cc2Cl)c2ccccc12,-23.2%,2µM*,-4.8%,-14.9%,13.3%,-5.6%
OC(CNCc1ccccc1)Cn1ccc2ccccc21 (configuration not stated),/,-11.8%,0.1%,?,11.4%,2.8%
COc1ccc(CNC(=O)C(OC(=O)c2ccco2)c2ccc(OC)cc2)cc1 (configuration not stated),-2.5%[1.9 µM],-15.8%,0.4%,6.31µM*,-10.3%,-10.8%
CN(C)c1ccc(CNC(=O)C2CCC(CNc3c(N4CCCCC4)c(=O)c3=O)CC2)cc1 (configuration not stated),1.3%[10 µM],/,/,/,/,20.6%[9.22 µM]
CO/N=C(/CS(=O)c1ccc(Br)cc1)c1ccc(OC)cc1 (configuration not stated),1.5%,-5.9%,-3.3%,-11.5%,-3.1%,-5.6%
Cc1cc(C)cc(N(CC(=O)Nc2ccc(-c3nc4ccc(C)cc4s3)cc2)S(C)(=O)=O)c1,20.8%[10 µM],?,-4.1%,?,-6.8%,10.4%
O=C(Nc1ccc2c(c1)OCO2)c1ccccc1SCC(=O)N1CCCC1,-5.4%[10 µM],28.2µM*,-2.2%,1.26µM*,5.7%,?
